EWS-Fli block: blocks EWS/Fli oncoprotein-driven transcription. A673 NR0B1-luciferase reporter, viability-normalised. inhibition, % at 12.6 µM. actives 0.67% (n = 350,000);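 active = mean inhibition of at least 50% after viability correction, with every replicate also passing that limit; inconclusive = mean reaches 50% but only one of two replicates passes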;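 also: firefly luciferase signal divided by Alamar Blue viability fluorescence both relative to DMSO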
LMP1 NFkB inh: reduces LMP1-driven NF-kappaB luciferase signal. inhibition, % at 12.5 µM. actives 0.69% (n = 350,000). LMP1-induced NF-kappaB luciferase reporter cells, luminescence. AID 504558; in the data active = inhibition above about 41%; inconclusive = no clear call, values can overlap the other calls;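 also: 0% = neutral control wells and 100% = reference inhibitor control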
TWEAK-Fn14 inh: inhibitors of TWEAK-Fn14 interaction signaling. TWEAK-stimulated Fn14 reporter cells, luciferase luminescence, 8 h. inhibition, % at 10 µM. actives 2% (n = 360,000). AID 1159606; in the data active = inhibition above about 50%
LGR2 antag: inhibitors of bursicon-induced Drosophila LGR2 receptor cAMP signaling | HEK293 LGR2, CRE-luciferase, bursicon-stimulated, 4 h | inhibition, % at 9.99 µM | actives 0.35% (n = 380,000);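 active = drop in luminescence signal, shown as inhibition above about 50% in the replicate tests, limit read from the data, passing the limit was not always enough; inconclusive = probably only some replicates passing the limit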;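 also: agonist challenge used bursicon conditioned medium at about half maximal strength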
PAX8 inh HTS: lowers PAX8-driven luciferase in RMG-I cells; RMG-I TPO-luciferase reporter, SteadyGlo, 24 h; inhibition, % at 12.6 µM; actives 1.2% (n = 360,000); AID 652154;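 active = mean replicate inhibition at least 60% with every replicate also reaching 60%; inconclusive = only one of the two criteria is met; inactive = mean below 60% and not all replicates reaching 60%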;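 also: luciferase light reporting Pax8 driven TPO promoter activity; plate controls were median of neutral control wells for no effect and mitoxantrone controls for full effect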
TROY NFkB inh: blocks TROY-dependent signaling in reporter cells. Q293 LMP1-TROYcd NF-kB luciferase reporter, 4 h. AID 1347056. inhibition, % at 10 µM. actives 0.98% (n = 360,000);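 active = compounds whose plate-normalised and pattern-corrected inhibition of the luciferase reporter signal at the single screening dose is 50% or more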
* marks the source's active call; other numbers are inactive results; ? = inconclusive; / = not tested or not shown. This is a sample that favours compounds with a hit; in the whole collection about 3.2% have one here.

SMILES | EWS-Fli block | LMP1 NFkB inh | TWEAK-Fn14 inh | LGR2 antag | PAX8 inh HTS | TROY NFkB inh
O=[N+]([O-])c1nn(-c2ccc3c(c2)OCCO3)n(O)c1=NCCCO | / | -20 | 48 | / | -31 | 24
O=C1C=C(O)c2c(O)cc(O)c(O)c2C1=O | -10 | 9 | 70* | -12 | / | 6
Cc1noc(NS(=O)(=O)c2ccc(N/C=C\C(=O)c3ccncc3)cc2)c1C | / | 7 | 13 | / | 11 | -10
O=C(C[C@@H]1CC[C@@H]2[C@H](COC[C@@H](O)CN2S(=O)(=O)c2ccccc2)O1)NCc1ccc(-c2ccccc2)cc1 | 11 | / | / | -16 | 11 | /
C[C@H](CO)N1C[C@H](C)[C@H](CN(C)Cc2ccc(C(F)(F)F)cc2)Oc2ccc(NS(=O)(=O)c3cn(C)cn3)cc2CC1=O | 7 | / | / | -1 | -13 | /
C[C@@H]1CN([C@@H](C)CO)C(=O)c2cc(NC(=O)Nc3ccc(F)cc3)ccc2O[C@@H](C)CCCCO[C@@H]1CN(C)C(=O)NC1CCCCC1 | -16 | / | / | 8 | 24 | /
Cc1ccc(S(=O)(=O)NC(C)c2ccccc2)cc1[N+](=O)[O-] (stereo not given) | 2 | 50* | -9 | -16 | 17 | 5
O=C1/C(=C/c2cccnc2)SC(=S)N1N1CCOCC1 | 11 | -3 | 2 | 10 | -8 | -11
CCCCc1cc(=O)oc2c(CN(C)C)c(O)ccc12 | / | 7 | -7 | / | / | -1
C[C@@H]1CN([C@@H](C)CO)C(=O)c2cc(NC(=O)Nc3ccccc3)ccc2O[C@@H]1CN(C)Cc1ccc2c(c1)OCO2 | 7 | / | / | -20 | 10 | /
O=C(N=C1c2ccccc2CN1c1cccc(Cl)c1)c1cccnc1 | -78 | -9 | 18 | -67 | -93 | -56
COc1cc2cc(NC(C)=O)cc(NCc3ccccc3)c2cc1OC | 17 | -20 | -6 | 0 | 8 | 59*
O=C(CC(F)(F)F)N1C[C@H]2[C@@H](c3ccccc31)[C@@H](CO)N2CC1CCCCC1 | -5 | / | / | -8 | 7 | /
CCCn1c(CC)nc([N+](=O)[O-])c1S(=O)(=O)c1ccccc1 | / | 7 | 1 | / | 82* | 48
C[C@H](CO)N1C[C@H](C)[C@H](CN(C)C(=O)c2ccc3c(c2)OCO3)Oc2cc(C#Cc3ccccc3F)ccc2S1(=O)=O | 19 | / | / | 1 | 56 | /
C[C@@H]1CN([C@H](C)CO)S(=O)(=O)c2ccc(C#Cc3ccncc3)cc2O[C@H]1CN(C)C(=O)Nc1ccc2c(c1)OCO2 | 19 | / | / | 12 | 91* | /
CCCCC(=O)NC(c1ccc(N(CC)CC)cc1)c1ccc2cccnc2c1O (stereo not given) | 49 | 82* | 11 | / | 93* | 33
Cc1nn2cc(-c3ncc(C(F)(F)F)cc3Cl)cnc2c1Br | 20 | -5 | 51* | -28 | -123 | 56*
C[C@@H]1CN([C@@H](C)CO)C(=O)c2cc(N(C)C)ccc2O[C@@H](C)CCCCO[C@H]1CN(C)C(=O)Cc1ccccc1 | 3 | / | / | -8 | -3 | /
O=C(Nc1cc(S(=O)(=O)N2CCOCC2)ccc1O)c1ccc(NS(=O)(=O)c2ccc(Cl)s2)cc1 | 0 | -5 | 2 | -2 | 1 | 8
Cc1noc(C)c1S(=O)(=O)Nc1ccc2c(c1)C(=O)N([C@H](C)CO)C[C@H](C)[C@@H](CN(C)C(=O)Nc1ccc(C(F)(F)F)cc1)OCCCC[C@H](C)O2 | -18 | / | / | 19 | 86* | /
O=C(O)c1c2c(nc3ccccc13)/C(=C/c1ccc(O)cc1)CC2 | 20 | 53* | 77* | 71* | 0 | 51*
CN1/C(=C/c2cccc[n+]2CCO)Sc2ccccc21 | -8 | -2 | -20 | -1 | -9 | -11
COc1ccc(S(=O)(=O)N2CC(C(=O)O)Oc3ccccc32)cc1 (stereo not given) | 5 | 3 | -3 | 3 | 4 | -20
CC(C)c1ccc(NC(=O)N2CCc3nc(NCc4cccc(Oc5ccccc5)c4)ncc3C2)cc1 | 8 | / | 46 | 4 | 33 | 24
SMILES | EWS-Fli block | LMP1 NFkB inh | TWEAK-Fn14 inh | LGR2 antag | PAX8 inh HTS | TROY NFkB inh
N#CC1=C(c2ccccc2)/C(=C/c2ccccc2)OC1=O | / | 13 | 83* | -12 | / | -6
CCNC(=O)[C@H]1[C@H](CO)[C@H]2Cn3c(ccc(/C=C/c4ccccc4)c3=O)[C@@H]1N2 | -5 | / | / | 11 | -26 | /
COc1ccc(S(=O)(=O)N(C)C[C@@H]2Oc3ccc(NC(=O)Nc4ccc(C(F)(F)F)cc4)cc3CC(=O)N([C@@H](C)CO)C[C@@H]2C)cc1 | 46 | / | / | -10 | 66* | /
Cc1ccc(-c2ccc3c(c2)O[C@H](CN(C)Cc2ccncc2)[C@@H](C)CN([C@H](C)CO)S3(=O)=O)cc1 | 72* | / | / | -6 | / | /
COCCCNCC1C(Oc2ccc(Cl)cc2)C(=O)N1c1ccccc1C (stereo not given) | / | 76* | -29 | -6 | / | -3
CC(=O)Nc1nc(C)c(-c2csc(Nc3cccc([N+](=O)[O-])c3)n2)s1 | / | 50* | 59* | 16 | / | 37
CCCC(=O)NC(Nc1c(C)n(C)n(-c2ccccc2)c1=O)C(Cl)(Cl)Cl (stereo not given) | -11 | -8 | 2 | 6 | -6 | 6
CC1CCN(c2ccccc2NC(=O)c2ccc([N+](=O)[O-])o2)CC1 | 18 | -6 | 45 | 1 | 13 | -8
CCOc1ccc(N(C(=O)/C=C/C(=O)Nc2cc(C)on2)C(C(=O)NC2CCCC2)c2ccccc2C)cc1 (stereo not given) | 12 | 28 | 49 | 8 | / | 25
CC1=Nc2cc(C(=O)NCC3CCCO3)ccc2Sc2ccc(Br)cc21 (stereo not given) | 55* | 6 | 17 | -11 | 24 | 23
Cc1c(C(=O)N2CCN(Cc3ccc4c(c3)OCO4)CC2)sc2ncnc(N3CCN(c4ccccc4)CC3)c12 | 20 | 21 | 87* | 36 | 35 | 53*
CCOC(=O)C1=C(C)NC(=O)NC1c1ccc(OCC(N)=O)cc1 (stereo not given) | / | 2 | 79* | / | / | /
COc1ccc(S(=O)(=O)N(C)C[C@@H]2OCCCC[C@@H](C)Oc3ccc(NS(=O)(=O)c4cccs4)cc3C(=O)N([C@H](C)CO)C[C@H]2C)cc1 | 25 | / | / | 3 | 29 | /
N/C(=N\OC(=O)COc1ccc(Cl)cc1Cl)c1ccccn1 | 15 | 4 | 56* | ? | -61 | 26
C[C@@H]1CN([C@@H](C)CO)C(=O)c2cc(-c3ccc(C(=O)N(C)C)cc3)cnc2O[C@H]1CN(C)C(=O)CN(C)C | -3 | / | / | 4 | / | /
COc1ccccc1C#Cc1ccc2c(c1)O[C@H](CN(C)Cc1ccccc1)[C@H](C)CN([C@@H](C)CO)S2(=O)=O | 8 | / | / | 10 | / | /
Cc1ccc(Cl)cc1NC(=O)COC(=O)c1ccccc1O | -18 | 4 | -33 | 4 | 10 | 0
C[C@@H]1CCCCO[C@H](CN(C)C(=O)Nc2ccc(F)cc2)[C@H](C)CN([C@@H](C)CO)C(=O)c2cc(NS(C)(=O)=O)ccc2O1 | -4 | / | / | 4 | 4 | /
Cc1c(C(=O)Nc2nc(-c3ccccn3)cs2)oc2ccccc12 | / | 41* | -16 | / | / | -24
CN(C)CCCNc1cc(O)c2ncccc2c1 | -7 | -4 | 6 | 97* | 5 | -33
CCS(=O)(=O)c1nc(S(=O)(=O)c2ccc(C)cc2)c(N2CCCC(C)C2)s1 (stereo not given) | / | 2 | 26 | 13 | 23 | 7
CC(C)n1c(NCc2nc3ccccc3n2C)nc2ccccc21 | / | 3 | 3 | / | / | -1
CCc1ccc(S(=O)(=O)Nc2ccc(O)c3c(=O)cc(-c4ccccc4Cl)oc23)cc1 | 21 | -1 | -20 | -14 | -2 | -15
CC1(C)C(C=C(Cl)Cl)C1C(=O)Nc1ccc([N+](=O)[O-])cc1 (stereo not given) | 4 | / | / | 29 | 99* | /
O=[N+]([O-])c1cccc(N=Nc2ccc(O)cc2O)c1 | -18 | -1 | 59* | 19 | 81* | -15

Source: PubChem BioAssay (several laboratories)
